Key:
Test in all cases: PBM binding z-score (relative to random genomic background probes); higher = stronger binding; sequences stand for … in GC…GCGATTGACAGCGTAGAATGAAGG
[1] = system: FXR:RXRa (NR concentration 270 nM, RXRa partner concentration 90 nM)
Outline: (§1)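 Custom Agilent 4×180K protein-binding microarrays carried double-stranded probes, each with a 34-nt variable region. These regions held direct-repeat seeds, single-nucleotide variants, half-site ablations and random human genomic background sequences. Ligand-free nuclear receptor dimers were incubated on the arrays for 1 h, antibodies against each partner (one per run) detected binding, and scanned fluorescence was regression-normalized. Binding z-scores take the random background probes as reference.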

[2] = system: LXRa:RXRa (NR concentration 270 nM, RXRa partner concentration 90 nM)
Outline: as §1

[3] = system: LXRa homodimer (NR concentration 270 nM)
Outline: as §1

[4] = system: LXRb:RXRa (NR concentration 270 nM, RXRa partner concentration 90 nM)
Outline: as §1

[5] = system: LXRb homodimer (NR concentration 270 nM)
Outline: as §1

[6] = system: PPARa:RXRa (NR concentration 270 nM, RXRa partner concentration 90 nM)
Outline: as §1

[7] = system: PPARg:RXRa (NR concentration 180 nM, RXRa partner concentration 90 nM)
Outline: as §1

[8] = system: PPARg:RXRa 270nM:90nM, anti-RXR (NR concentration 270 nM, RXRa partner concentration 90 nM)
Outline: as §1

[9] = system: PPARg:RXRa 30nM:10nM, anti-RXR (NR concentration 30 nM, RXRa partner concentration 10 nM)
Outline: as §1

[10] = system: PPARg:RXRa 90nM:30nM, anti-RXR (NR concentration 90 nM, RXRa partner concentration 30 nM)
Outline: as §1

[11] = system: PPARg:RXRa DBDmut IVT, anti-RXR (DBD mutation: RXRa K156A/R161A, NR concentration 270 nM, RXRa partner concentration 90 nM)
Outline: as §1

[12] = system: PPARg:RXRa IVT, anti-PPARg (NR concentration 270 nM, RXRa partner concentration 90 nM)
Outline: as §1

[13] = system: PPARg DBDmut:RXRa IVT, anti-PPARg (DBD mutation: PPARg1 K132A/R137A, NR concentration 270 nM, RXRa partner concentration 90 nM)
Outline: as §1

[14] = system: PPARg DBDmut IVT, anti-PPARg (DBD mutation: PPARg1 K132A/R137A, NR concentration 270 nM)
Outline: as §1

[15] = system: PPARg homodimer (NR concentration 180 nM)
Outline: as §1

[16] = system: PXR:RXRa (NR concentration 270 nM, RXRa partner concentration 90 nM)
Outline: as §1

[17] = system: PXR homodimer (NR concentration 270 nM)
Outline: as §1

[18] = system: RARa:RXR (NR concentration 270 nM, RXRa partner concentration 90 nM)
Outline: as §1

[19] = system: RARa homodimer (NR concentration 270 nM)
Outline: as §1

[20] = system: RARb:RXRa (NR concentration 270 nM, RXRa partner concentration 90 nM)
Outline: as §1

| Sequence | PBM binding z-score [1] | PBM binding z-score [2] | PBM binding z-score [3] | PBM binding z-score [4] | PBM binding z-score [5] | PBM binding z-score [6] | PBM binding z-score [7] | PBM binding z-score [8] | PBM binding z-score [9] | PBM binding z-score [10] | PBM binding z-score [11] | PBM binding z-score [12] | PBM binding z-score [13] | PBM binding z-score [14] | PBM binding z-score [15] | PBM binding z-score [16] | PBM binding z-score [17] | PBM binding z-score [18] | PBM binding z-score [19] | PBM binding z-score [20] |
| --- | --- | --- | --- | --- | --- | --- | --- | --- | --- | --- | --- | --- | --- | --- | --- | --- | --- | --- | --- | --- |
| TCGAGTAGGTTAGTCGTGGCATTCAGCCAACATA | -0.318 | -0.31 | -0.35 | -0.47 | -1.11 | 0.293 | -0.232 | 0.763 | 1.36 | 0.958 | 2.28 | 1.66 | -0.875 | -1.07 | -0.343 | -0.558 | -0.596 | -0.421 | -0.619 | -0.00522 |
| GCATATAGGTAATACAAGGGGAAAGTCCGATTGT | 0.256 | 0.159 | 0.0811 | -0.078 | -0.118 | 0.754 | 0.908 | 0.64 | 0.337 | 0.269 | 4.01 | 2.14 | 0.831 | 0.956 | 0.379 | -0.118 | 0.0351 | 0.489 | 0.339 | -0.122 |
| GCGACTGGAGCAAAGCAGGTTACCATAAGGTTGG | -0.343 | -0.594 | -0.842 | -0.498 | -1.26 | 0.27 | 0.477 | -0.112 | -0.43 | -0.311 | 1.03 | 0.463 | -1.39 | -1.59 | 0.00968 | -0.101 | -0.667 | 0.372 | -0.65 | -0.192 |
| AGAACGAGGGCATTGAGTTGATAGCACGGGTGGC | 0.832 | 0.491 | -0.273 | 0.0744 | -0.545 | 1.26 | 1.02 | 0.78 | -0.308 | 6.55e-05 | 2.94 | 2.27 | 0.115 | -0.519 | 0.179 | 2.79 | 9.1 | 0.267 | -0.274 | 1.87 |
| TCTTGTAGATCAGCAGGTTAAGAACGCTGGCCAA | -0.138 | -0.0946 | -0.388 | 0.178 | -0.52 | 0.745 | -0.296 | 1.38 | 2.39 | 1.59 | 1.41 | 0.294 | -0.675 | -0.754 | -0.66 | -0.00865 | -0.543 | 0.211 | -0.75 | 0.0804 |
| ATCTCTAGGTAACCAAGTTCAGTCAATGCCGAAC | 0.839 | 1.13 | 1.15 | 1.16 | 0.769 | 1.56 | 0.836 | 0.815 | 0.185 | 0.74 | 4.07 | 3.07 | 0.988 | 0.947 | 1.23 | 2.3 | 2.93 | 1.03 | 1.01 | 1.34 |
| CCTTACGGGTCAAGGTCATAGCACGGGTGGTACG | 6.75 | 5.29 | 1.9 | 4.12 | 0.624 | 5.78 | 6.03 | 5.86 | 2.53 | 4.68 | 1.92 | 4.64 | 0.493 | -0.425 | 2.88 | 5.05 | 1.3 | 5.28 | 0.441 | 5 |
| TCAAGTTGGTCACGGAGGTCACACACGACGGGTA | 3.09 | 3.76 | 2.38 | 3.17 | 0.603 | 4.18 | 3.94 | 3.95 | 3.52 | 3.47 | 2.45 | 3.99 | 1.48 | 0.93 | 2.72 | 4.35 | 1.65 | 4.61 | 1.86 | 3.98 |
| ACTAGCAGGCCAAGTTTGGGTCACTCACACAAAG | 0.272 | 0.288 | -0.0849 | 0.693 | -0.282 | 1.41 | 0.507 | 0.233 | -0.397 | -0.0603 | 0.874 | 1.38 | -1.02 | 0.437 | 0.553 | 0.973 | 0.229 | 1.62 | -0.272 | 2.06 |
| TAGCCTAGGTCAGATCGGGCCAGAATACGCTATA | 1.65 | 1.06 | -0.312 | 0.942 | -0.714 | 1.79 | 0.869 | 0.835 | -0.187 | 0.398 | 0.095 | 1.57 | -0.542 | -0.739 | 0.124 | 0.946 | -0.549 | 1.87 | -0.627 | 2.93 |
| TTACCAAGGTGAAGGTCGGTGATCCCTCTGTAGA | 0.881 | 0.952 | -0.494 | 0.467 | -0.916 | 2.14 | 2.65 | 3.05 | 1.65 | 2.96 | 1.69 | 2.91 | -0.0946 | -0.454 | 0.55 | 0.481 | -0.271 | 1.28 | 0.175 | 1.96 |
| CCCATTAGTTGACCATAAGGGCAACCGAAGCTCG | 1.1 | 0.851 | 0.582 | 0.755 | 0.614 | 0.65 | 0.359 | 0.482 | -0.068 | 0.346 | -0.253 | 0.593 | 0.0546 | -0.0766 | 2.18 | 0.867 | 0.974 | 1.05 | 1.57 | 1.7 |
| GCTAGTTGGTCAGTAAAAAGTCACACACCGGTCG | 0.351 | 0.195 | 0.138 | -0.0134 | -0.0534 | 0.217 | 0.434 | 0.856 | 0.159 | 0.726 | 0.793 | 0.0874 | 0.0294 | 0.69 | 0.862 | 0.0868 | -0.328 | 0.255 | 0.758 | 0.863 |
| ACTAGCAGGCCAAGTTTGGGTCACTTAAACAAAG | 0.098 | 0.217 | -0.18 | 0.878 | -0.362 | 1.52 | 0.21 | 0.715 | -0.186 | 0.815 | 0.815 | 1.34 | -0.398 | -0.134 | 0.336 | 0.603 | -0.404 | 1.6 | -0.389 | 1.91 |

— the supplement of paper PMC6555819
